Records with an inconclusive call do not appear. The source made the active and inactive calls. Unless noted, the call rests on the fitted dose curve.
Columns and labels:
[1] = qHTS for Inhibitors of the Functional Ribonucleoprotein Complex (vRNP) of Lassa (LASV) Arenavirus: LASV Primary Screen - GLuc reporter signal (AID 1347082; calls by dose curve; tested in HEK293 reporter line; further: nearly all actives have a fitted effect of over 60% in size; on activity change, negative = inhibition: series mostly up to about 57 µM)
[2] = qHTS for Inhibitors of the Functional Ribonucleoprotein Complex (vRNP) of Lassa (LASV) Arenavirus: Viability assay - alamar blue signal for LASV Primary Screen (AID 1347083; calls by dose curve; tested in HEK293 reporter line; further: nearly all actives have a fitted effect of over 80% in size; on activity change, negative = reduced viability: series mostly up to about 57 µM)
[3] = qHTS for Inhibitors of the Functional Ribonucleoprotein Complex (vRNP) of Lymphocytic Choriomeningitis Arenaviruses (LCMV): Viability assay - alamar blue signal for LCMV Primary Screen (AID 1347085; calls by dose curve; tested in HEK293 reporter line; further: nearly all actives have a fitted effect of over 80% in size; on activity change, negative = lower viability: series mostly up to about 57 µM)
[4] = target: Nucleoprotein (Lymphocytic choriomeningitis virus (strain Armstrong)) (UniProt P09992); assay: qHTS for Inhibitors of the Functional Ribonucleoprotein Complex (vRNP) of Lymphocytic Choriomeningitis Arenaviruses (LCMV): LCMV Primary Screen - GLuc reporter signal (AID 1347086); further: nearly all actives have a fitted effect of over 70% in size; on activity change, negative = inhibition: series mostly up to about 57 µM
Sequence of Nucleoprotein (Lymphocytic choriomeningitis virus (strain Armstrong)) (P09992 whole entry, looked up): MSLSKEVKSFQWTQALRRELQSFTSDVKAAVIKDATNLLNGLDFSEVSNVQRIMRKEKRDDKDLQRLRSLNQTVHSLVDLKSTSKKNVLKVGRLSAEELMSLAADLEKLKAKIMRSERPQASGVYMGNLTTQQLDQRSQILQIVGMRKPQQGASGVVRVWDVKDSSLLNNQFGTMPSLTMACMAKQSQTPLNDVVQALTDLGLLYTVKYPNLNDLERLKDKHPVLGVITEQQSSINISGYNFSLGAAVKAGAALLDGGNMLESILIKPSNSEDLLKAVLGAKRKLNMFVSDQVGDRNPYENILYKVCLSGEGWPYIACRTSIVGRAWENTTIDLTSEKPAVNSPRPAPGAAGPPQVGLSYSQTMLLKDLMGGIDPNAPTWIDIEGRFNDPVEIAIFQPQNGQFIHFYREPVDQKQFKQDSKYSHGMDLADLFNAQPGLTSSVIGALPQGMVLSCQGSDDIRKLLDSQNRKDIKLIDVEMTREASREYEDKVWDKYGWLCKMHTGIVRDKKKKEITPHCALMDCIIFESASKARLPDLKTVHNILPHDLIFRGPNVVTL
On the % scale 0 is the no-effect control and ±100 the full control effect; potency means the concentration at half of the fitted maximal effect.

CN(C)CCOC(=O)COc1ccc(Cl)cc1
inactive: Potency [1] | Potency [2] | Potency [3] | Potency [4]

CCCC(=O)O[C@]1(C(=O)COC(=O)CC)CC[C@H]2[C@@H]3CCC4=CC(=O)CC[C@]4(C)[C@H]3[C@@H](O)C[C@@]21C
inactive: Potency [1] | Potency [2] | Potency [3] | Potency [4]

CC(=O)NO
inactive: Potency [1] | Potency [2] | Potency [3] | Potency [4]

NS(=O)(=O)c1cc(C2(O)NC(=O)c3ccccc32)ccc1Cl (stereo not given)
inactive: Potency [1] | Potency [2] | Potency [3] | Potency [4]

CCN1CCN(C(=O)N[C@@H](C(=O)N[C@@H]2C(=O)N3[C@@H]2SC(C)(C)[C@H]3C(=O)O)c2ccccc2)C(=O)C1=O
inactive: Potency [1] | Potency [2] | Potency [3] | Potency [4]

COc1ccccc1N1CCN(CCCCNC(=O)c2ccc(-c3ccc(C(C)=O)cc3)cc2)CC1
inactive: Potency [1] | Potency [2] | Potency [3] | Potency [4]

CN(C)[C@@H]1C(=O)C(C(N)=O)=C(O)[C@@]2(O)C(=O)C3=C(O)c4c(O)cccc4C[C@H]3C[C@@H]12
inactive: Potency [1] | Potency [2] | Potency [3] | Potency [4]

Cc1oc(=O)oc1COC(=O)[C@@H]1N2C(=O)[C@@H](NC(=O)[C@H](N)c3ccccc3)[C@H]2SC1(C)C
inactive: Potency [1] | Potency [2] | Potency [3] | Potency [4]

COP(=O)(OC)OC(c1ccc(Cl)cc1)P(=O)(OC)OC (stereo not given)
inactive: Potency [1] | Potency [2] | Potency [3] | Potency [4]

O=S(=O)(O)c1ccc2nc(-c3ccccc3)[nH]c2c1
inactive: Potency [1] | Potency [2] | Potency [3] | Potency [4]

COc1cc(OC)nc(O[C@H](C(=O)O)C(OC)(c2ccccc2)c2ccccc2)n1
inactive: Potency [1] | Potency [2] | Potency [3] | Potency [4]

COc1cc(NS(=O)(=O)c2ccc(N)cc2)nc(C)n1
inactive: Potency [1] | Potency [2] | Potency [3] | Potency [4]

CN1Cc2cc(C(=O)N3CCC(C4CCNCC4)CC3)ccc2NC(CC(=O)O)C1=O (stereo not given)
inactive: Potency [1] | Potency [2] | Potency [3] | Potency [4]

CC(COc1ccccc1)NN (stereo not given)
inactive: Potency [1] | Potency [2] | Potency [3] | Potency [4]

O=C(O)c1cc(=O)c2c(OCC(O)COc3cccc4oc(C(=O)O)cc(=O)c34)cccc2o1
inactive: Potency [1] | Potency [2] | Potency [3] | Potency [4]

C[C@H]1O[C@@H](n2cc(F)c(=O)[nH]c2=O)[C@H](O)[C@@H]1O
inactive: Potency [1] | Potency [2] | Potency [3] | Potency [4]

NCCS(=O)(=O)O
inactive: Potency [1] | Potency [2] | Potency [3] | Potency [4]

CC(=O)N[C@@H](CCC(=O)O)C(=O)O
inactive: Potency [1] | Potency [2] | Potency [3] | Potency [4]

O=C(CS(=O)Cc1ccco1)NC/C=C\COc1cc(CN2CCCCC2)ccn1 (stereo not given)
inactive: Potency [1] | Potency [2] | Potency [3] | Potency [4]

Cc1onc(-c2ccccc2)c1C(=O)Cl
inactive: Potency [1] | Potency [2] | Potency [3] | Potency [4]

C#CCC(Cc1cnc2nc(N)nc(N)c2n1)c1ccc(C(=O)N[C@@H](CCC(=O)O)C(=O)O)cc1 (stereo not given in full)
active: Potency [1] 544 nM | Potency [2] 273 nM | Potency [3] 217 nM | Potency [4] 306 nM

NC(N)=NCCN1CCCCCCC1
inactive: activity change, negative = inhibition [1] 1.43% [at 0.757 µM] | activity change, negative = reduced viability [2] 1.98% [at 0.757 µM] | activity change, negative = lower viability [3] 5.22% [at 0.757 µM] | activity change, negative = inhibition [4] -0.256% [at 0.757 µM]

COc1cccc(OC)c1C(=O)N[C@@H]1C(=O)N2[C@@H]1SC(C)(C)[C@@H]2C(=O)O
inactive: Potency [1] | Potency [2] | Potency [3] | Potency [4]

Cn1c([N+](=O)[O-])cnc1COC(N)=O
inactive: Potency [1] | Potency [2] | Potency [3] | Potency [4]

CC(C)Cn1cnc2c(N)nc3ccccc3c21
inactive: Potency [1] | Potency [2] | Potency [3] | Potency [4]

CO/N=C(/C(=O)N[C@@H]1C(=O)N2C(C(=O)OCOC(=O)C(C)(C)C)=C(C)CS[C@H]12)c1csc(N)n1
inactive: Potency [1] | Potency [2] | Potency [3] | Potency [4]

Nc1ccn([C@@H]2CS[C@H](CO)O2)c(=O)n1
inactive: Potency [1] | Potency [2] | Potency [3] | Potency [4]

CC(=O)O[C@]1(C(C)=O)CC[C@H]2[C@@H]3C[C@H](C)C4=CC(=O)CC[C@]4(C)[C@H]3CC[C@@]21C
inactive: Potency [1] | Potency [2] | Potency [3] | Potency [4]

Cc1cc2c(cc1CC(=O)c1sccc1S(=O)(=O)Nc1onc(C)c1Cl)OCO2
inactive: Potency [1] | Potency [2] | Potency [3] | Potency [4]

Nc1nc(N)c(-c2ccccc2)s1
inactive: Potency [1] | Potency [2] | Potency [3] | Potency [4]

CCOc1cc(CC(=O)N[C@@H](CC(C)C)c2ccccc2N2CCCCC2)ccc1C(=O)O
inactive: Potency [1] | Potency [2] | Potency [3] | Potency [4]

Nc1ncnc(Nc2ccccc2)n1
inactive: Potency [1] | Potency [2] | Potency [3] | Potency [4]

CCCCCCCCCCCCCCCCCCO
inactive: Potency [1] | Potency [2] | Potency [3] | Potency [4]

Cc1ccc(-c2ncc(Cl)cc2-c2ccc(S(C)(=O)=O)cc2)cn1
inactive: Potency [1] | Potency [2] | Potency [3] | Potency [4]

C/C(=N\O)[C@@H](C)NCC(C)(C)CN[C@H](C)/C(C)=N/O
inactive: Potency [1] | Potency [2] | Potency [3] | Potency [4]

NC(=O)n1c(O)c(C(=O)c2cccs2)c2cc(Cl)ccc21
inactive: Potency [1] | Potency [2] | Potency [3] | Potency [4]

O=C(O)c1ccccc1S
inactive: Potency [1] | Potency [2] | Potency [3] | Potency [4]

CC(O)(P(=O)(O)O)P(=O)(O)O
inactive: Potency [1] | Potency [2] | Potency [3] | Potency [4]

OC[C@H]1O[C@@H](Oc2ccc(O)cc2)[C@H](O)[C@@H](O)[C@@H]1O
inactive: Potency [1] | Potency [2] | Potency [3] | Potency [4]

CCO/C([O-])=N/c1c[n+](N2CCOCC2)no1
inactive: Potency [1] | Potency [2] | Potency [3] | Potency [4]

NC[C@H]1O[C@H](O[C@H]2[C@H](O[C@@H]3O[C@H](CO)[C@@H](O)[C@H]3O)C(O)[C@H](N)C[C@@H]2N)[C@H](N)[C@@H](O)[C@@H]1O (stereo not given in full)
inactive: activity change, negative = inhibition [1] -1.42% [at 11.5 µM] | activity change, negative = reduced viability [2] -0.396% [at 11.5 µM] | activity change, negative = lower viability [3] -0.301% [at 11.5 µM] | activity change, negative = inhibition [4] 40.8% [at 11.5 µM]

Cc1oc(=O)oc1CN1CCN(c2cc3c(cc2F)c(=O)c(C(=O)O)c2n3C(C)S2)CC1 (stereo not given)
inactive: Potency [1] | Potency [2] | Potency [3] | Potency [4]

Nc1ncnc2c1ncn2[C@@H]1O[C@H](COP(=O)(O)O)[C@@H](O)[C@H]1O
inactive: Potency [1] | Potency [2] | Potency [3] | Potency [4]

CC(=O)[C@@]1(O)CC[C@H]2[C@@H]3C[C@H](C)C4=CC(=O)C=C[C@]4(C)[C@@]3(F)[C@@H](O)C[C@@]21C
inactive: Potency [1] | Potency [2] | Potency [3] | Potency [4]

Nc1nc(N)nc(-c2cc(Cl)ccc2Cl)n1
inactive: Potency [1] | Potency [2] | Potency [3] | Potency [4]

O=C(O)Cn1c(=O)n(Cc2ccc(Br)cc2F)c(=O)c2ccc(Cl)cc21
inactive: Potency [1] | Potency [2] | Potency [3] | Potency [4]

CC(N)CCCC(C)(C)O (stereo not given)
inactive: Potency [1] | Potency [2] | Potency [3] | Potency [4]

CN/C(=C\[N+](=O)[O-])NCCSCc1csc(CN(C)C)n1
inactive: Potency [1] | Potency [2] | Potency [3] | Potency [4]

OCc1cccnc1
inactive: Potency [1] | Potency [2] | Potency [3] | Potency [4]

CN[C@@H]1[C@H](O)[C@H](NC)[C@H]2O[C@@]3(O)C(=O)C[C@@H](C)O[C@H]3O[C@@H]2[C@H]1O
inactive: Potency [1] | Potency [2] | Potency [3] | Potency [4]

NC(=O)c1cccnc1
inactive: Potency [1] | Potency [2] | Potency [3] | Potency [4]

NC(=O)COCCN1CCN(C(c2ccccc2)c2ccc(Cl)cc2)CC1 (stereo not given)
inactive: Potency [1] | Potency [2] | Potency [3] | Potency [4]

CCCCCCCCCCCCCCCC(=O)OC(C)C
inactive: Potency [1] | Potency [2] | Potency [3] | Potency [4]

NNC(=O)c1ccncc1
inactive: Potency [1] | Potency [2] | Potency [3] | Potency [4]

Oc1ccc(Cl)c2cccnc12
inactive: Potency [1] | Potency [2] | Potency [3] | Potency [4]

CC1(C)OC(=O)NC1=O
inactive: Potency [1] | Potency [2] | Potency [3] | Potency [4]

Cc1onc(-c2c(Cl)cccc2Cl)c1C(=O)Cl
inactive: Potency [1] | Potency [2] | Potency [3] | Potency [4]

CCCN1CCCC[C@H]1C(=O)Nc1c(C)cccc1C
inactive: Potency [1] | Potency [2] | Potency [3] | Potency [4]

CN(C)CCN(Cc1ccsc1)c1ccccn1
inactive: Potency [1] | Potency [2] | Potency [3] | Potency [4]

CCNC(=O)/C=C/c1cccc(Br)c1
inactive: Potency [1] | Potency [2] | Potency [3] | Potency [4]
